Screening results from PubChem.
NLRP3 yeast inh = blocks the NALP3 inflammasome reconstituted in yeast. actives 0.39% (n = 330,000). Yeast reconstituted NLRP3/ASC/caspase-1, beta-gal luminescence, 24 h. inhibition, % at 10 µM;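 active means inhibition of 50% or more; inactive means inhibition below 50%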;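 further: plate controls were induced DMSO wells for no effect and uninduced yeast grown without galactose for full effect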
tim23-1 inh = tim23-1 yeast growth inhibition | actives 1.3% (n = 330,000) | AID 463212 | inhibition, % at 20 µM | S. cerevisiae tim23-1 growth, BacTiter-Glo luminescence, 24 h;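 active means growth inhibition of the mutant yeast at or above 50%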;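 further: temperature-sensitive mutant grown at 25 °C; plate controls were DMSO-treated mutant yeast for no effect and medium wells lacking yeast for full effect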
PfHsp90 yeast 2 = reduces growth (ATP signal) of yeast expressing P. falciparum Hsp90 | actives 0.32% (n = 310,000) | S. cerevisiae expressing PfHsp90, BacTiter-Glo ATP, 48 h; yeast lacking PDR1 and PDR3 efflux regulators | inhibition, % at 9.4 µM;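 active means every replicate shows inhibition above about 80%, whatever the replicate mean, limit read from the data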;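 further: 0% = DMSO neutral controls and 100% = 20 µM radicicol positive controls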
TIM10 inh = inhibits growth of TIM10 yeast strain. inhibition, % at 10 µM. actives 1.4% (n = 330,000). S. cerevisiae TIM10 strain growth, BacTiter-Glo luminescence, 24 h;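 active means inhibition of 40% or more at the single tested concentration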;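 further: wild-type TIM10 isogenic control strain grown at permissive 25 °C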
SKKanGAS inh = SKKanGAS growth inhibition. inhibition, % at 7.5 µM. AID 1662. actives 1.3% (n = 300,000). S. pyogenes SKKanGAS, kanamycin growth, BacTiter-Glo, 6 h;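 active means mean replicate score, as percent of positive control median, at least 50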;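 further: strain carries kanamycin resistance gene driven by streptokinase promoter and grows in 40 µg/ml kanamycin; loss of luminescence reflects streptokinase promoter inhibition or plain growth inhibition; 0% = median of DMSO wells and 100% = positive control at its reference dose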
tim10-1 inh = growth inhibitors of tim10-1 mutant yeast; S. cerevisiae tim10-1 ts strain growth, BacTiter-Glo, 24 h; inhibition, % at 20 µM; actives 2.2% (n = 330,000);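 active means inhibition of at least 40%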;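 further: mutant grown at 25 °C; 0% = DMSO wells with yeast and 100% = wells holding no yeast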
tim10-1 conf = confirmation of tim10-1 mutant yeast growth inhibitors; shares compounds with tim10-1 inh; S. cerevisiae tim10-1 ts strain growth, BacTiter-Glo, 24 h; inhibition, % at 20 µM; actives 56% (n = 7,400); AID 463213;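 active means inhibition of yeast growth at or above a set limit in either of two repeat tests at 20 µM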;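 further: tim10-1 mutant grown at permissive 25 °C to find synthetic lethal compounds; 0% = DMSO yeast wells and 100% = medium wells without yeast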
TIM10 conf = TIM10 yeast growth inhibition, confirmed; inhibition, % at 10 µM; S. cerevisiae tim10 strain growth, BacTiter-Glo luminescence, 24 h; actives 63% (n = 4,600); AID 463215; shares compounds with TIM10 inh;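 active means inhibition of yeast growth at or above a set limit in either of two replicates at 10 µM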;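 further: this counterscreen used the strain with wild-type TIM10; 0% = yeast with DMSO and 100% = medium wells lacking yeast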
An asterisk follows results filed as active; nt = not tested or not shown. Most compounds without a hit are left out; they make up all but 4.5% or so of the library.

SMILES | NLRP3 yeast inh | tim23-1 inh | PfHsp90 yeast 2 | TIM10 inh | SKKanGAS inh | tim10-1 inh | tim10-1 conf | TIM10 conf
CC(=O)NC1C(c2nc3ccccc3s2)=C(c2ccccc2)C(=O)N1c1ccc(C)cc1 (centres undefined) | 16 | 34 | 0 | 51* | 17 | 53* | 51* | 37*
C=CCc1cccc(/C=N/NC(=O)c2ccccc2OC)c1O | 5 | 40 | -13 | 57* | 32 | 49* | 31* | 38*
CC(=O)OCCCNc1cc(Sc2nc3ccccc3s2)c2nonc2c1[N+](=O)[O-] | 26 | 44 | -8 | 85* | 91* | 91* | 91* | 1
CC1CCCC(NC(=O)Nc2cccs2)C1C (centres undefined) | 22 | 34 | 56 | 56* | 2 | 55* | 65* | 53*
CCc1ccc(NC(=S)N2CCCCCCC2)cc1 | 11 | 29 | -13 | 41* | -1 | 42* | 31 | 17
Cn1c(-c2c(N)n(-c3ccccc3)c3nc4ccccc4nc23)nc2ccccc21 | nt | nt | -6 | nt | -19 | nt | nt | nt
CC(=O)Nc1ccc(C=NNc2ccc([N+](=O)[O-])cn2)cc1 | nt | nt | 6 | nt | nt | nt | nt | nt
COc1cc(NC(=O)C(C)N2CCN(C(=O)C3CC3)CC2)cc(OC)c1 (centres undefined) | 12 | 7 | -12 | 3 | nt | -6 | nt | nt
CC1=C/C(=N\OC(=O)/C=C/c2ccccc2)C(C)=CC1=O | 1 | 37 | 1 | 43* | 1 | 46* | 16 | 23
N#Cc1cccc(NC(=O)CSc2cccc[n+]2[O-])c1 | 11 | -7 | 25 | -3 | nt | -20 | nt | nt
N=c1c2c(-c3ccccc3)c(-c3ccccc3)n(Cc3ccccc3)c2ncn1CCO | 8 | 32 | -9 | 48* | -6 | 47* | 36* | 29
CCOC(=O)c1c(N2C(=O)C=CC2=O)sc(C)c1C | 5 | 20 | 154* | 77* | 4 | 47* | 44* | 72*
C/C(=N\NC(=S)NCC(C)(C)C)c1cc(F)cc(F)c1O | 25 | 50 | 3 | 44* | 90* | 42* | 41* | 60*
S=c1[nH]nc(COc2ccccc2)n1/N=C/c1ccc(Br)s1 | 35 | 43 | -20 | 46* | 25 | 47* | 34* | 49*
CN(c1ccccc1)S(=O)(=O)c1ccc(C(=O)N2CCN(c3ccccc3F)CC2)cc1 | 19 | 35 | -11 | 13 | nt | 9 | nt | nt
COC(C/C=C/C(=O)[C@H](C)OCc1ccccc1)OC | 11 | 47 | -31 | 46* | -2 | 52* | 48* | 46*
N/C(=N\OC(=O)c1ccccc1Br)c1cccc([N+](=O)[O-])c1 | 26 | 39 | -21 | 41* | 0 | 79* | 84* | 54*
COc1ccc(N2CCN(C(=O)c3ccc(Br)cc3)CC2)c([N+](=O)[O-])c1 | 40 | 45 | 105* | 53* | 7 | 54* | 48* | 63*
CCCCCCCCCOC(=O)C(CC(=O)O)N1CCOCC1 (centres undefined) | 20 | 44 | 1 | 50* | -2 | 42* | 37* | 44*
CCOc1ccc(-c2nc(CCl)cs2)cc1 | 28 | -2 | 12 | -8 | -9 | 13 | nt | nt
Cc1cc(N2C(=O)C=CC2=O)c([N+](=O)[O-])cc1C | -25 | 4 | 117* | 83* | nt | 95* | 93* | 95*
CCOC(=O)C1=C(CC)Nc2ccccc2N/C1=N\S(=O)(=O)c1ccccc1OC | 11 | 15 | -5 | 9 | nt | 14 | nt | nt
COc1cccc(/C=N/NC(N)=S)c1OCc1ccccc1Cl | 11 | 17 | 3 | 34 | -1 | 27 | nt | nt
CCn1c(O)c(N=NC(=O)CNc2cccc(C)c2)c2ccccc21 | -30 | -32 | 6 | 11 | 13 | 4 | nt | nt
C=CCCC(=O)NC1CCCc2c1cnn2-c1ccccc1F (centres undefined) | 27 | -3 | 21 | -3 | 5 | -1 | nt | nt
